# Measurements published in PubChem BioAssay (Tox21).
# Inconclusive results are not listed. Entries that show only a call come without a potency. Some compounds were tested as several samples or in several runs, with calls that do not always agree. The source made the active and inactive calls. Unless noted, calls follow the shape of the dose curve; as a rule, active = well fitted curve in the direction sought with a large enough effect in the repeat runs; inconclusive = weak or mixed curves; inactive = no such curve, though single readings can be large; an effect the other way counts as inactive or inconclusive.
# Tests used:
# [1] = qHTS assay to identify small molecule agonists of the peroxisome proliferator-activated receptor delta (PPARd) signaling pathway - cell viability counter screen (AID 743211); also: nearly all actives have a fitted effect of over 55% in size
# Procedure, shortened: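 Tox21 library compounds, delivered in DMSO, were incubated 17 h with PPARd-bla HEK293H cells; cytotoxicity was taken from CellTiter-Glo luminescence read 30 min after reagent addition.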
# [2] = target: Peroxisome proliferator-activated receptor delta (Homo sapiens) (UniProt Q03181); experiment: qHTS assay to identify small molecule agonists of the peroxisome proliferator-activated receptor delta (PPARd) signaling pathway (AID 743212; calls by dose curve)
# Chain of Peroxisome proliferator-activated receptor delta (Homo sapiens) (Q03181 whole entry, looked up): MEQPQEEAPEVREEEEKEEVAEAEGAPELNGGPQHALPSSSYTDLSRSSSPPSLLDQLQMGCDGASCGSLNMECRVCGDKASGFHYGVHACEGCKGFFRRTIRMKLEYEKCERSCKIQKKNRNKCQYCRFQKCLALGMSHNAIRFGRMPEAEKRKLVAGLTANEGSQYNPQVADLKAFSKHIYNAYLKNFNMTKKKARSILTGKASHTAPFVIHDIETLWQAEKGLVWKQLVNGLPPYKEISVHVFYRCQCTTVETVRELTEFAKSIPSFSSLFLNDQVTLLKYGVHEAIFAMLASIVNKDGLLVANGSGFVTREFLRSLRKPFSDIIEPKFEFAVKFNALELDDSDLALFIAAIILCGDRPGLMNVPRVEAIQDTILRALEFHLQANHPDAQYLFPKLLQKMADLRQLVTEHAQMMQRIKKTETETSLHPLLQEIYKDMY
# Procedure, shortened: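 Read-out: beta-lactamase FRET fluorescence after 2 h room-temperature incubation with LiveBLAzer B/G substrate. Cells were HEK293H carrying a UAS-bla reporter for PPARd, treated at 37 C with DMSO-dissolved compounds.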
# [3] = qHTS assay to identify small molecule antagonists of the peroxisome proliferator-activated receptor delta (PPARd) signaling pathway - cell viability counter screen (AID 743213); also: nearly all actives have a fitted effect of over 50% in size
# Procedure, shortened: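 Agonist-stimulated (L165041, 300 nM final) HEK293H PPARd UAS-bla cells are exposed to compounds for 17 h at 37 C, and ATP-based luminescence (CellTiter-Glo) from the same wells reports cytotoxicity.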
# [4] = target: Peroxisome proliferator-activated receptor delta (Homo sapiens) (UniProt Q03181); experiment: qHTS assay to identify small molecule antagonists of the peroxisome proliferator-activated receptor delta (PPARd) signaling pathway (AID 743215; active = well fitted inhibition curve with a large enough effect in the signal ratio in the repeat runs, not every such curve was filed as active; the % refers to the signal ratio; also: series mostly up to about 62 µM)
# Procedure, shortened: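 HEK293H GeneBLAzer PPARd UAS-bla reporter cells; cpd + L165041 300 nM final, 17 h 37 C; LiveBLAzer B/G FRET substrate 2 h RT; fluorescence intensity read-out. Antagonist mode.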
# [5] = target: Bile acid receptor (Homo sapiens) (UniProt Q96RI1); experiment: qHTS assay to identify small molecule antagonists of the farnesoid-X-receptor (FXR) signaling pathway (AID 743217; active = well fitted inhibition curve with a large enough effect in the signal ratio in the repeat runs, not every such curve was filed as active; the % refers to the signal ratio)
# Chain of Bile acid receptor (Homo sapiens) (Q96RI1 whole entry, looked up): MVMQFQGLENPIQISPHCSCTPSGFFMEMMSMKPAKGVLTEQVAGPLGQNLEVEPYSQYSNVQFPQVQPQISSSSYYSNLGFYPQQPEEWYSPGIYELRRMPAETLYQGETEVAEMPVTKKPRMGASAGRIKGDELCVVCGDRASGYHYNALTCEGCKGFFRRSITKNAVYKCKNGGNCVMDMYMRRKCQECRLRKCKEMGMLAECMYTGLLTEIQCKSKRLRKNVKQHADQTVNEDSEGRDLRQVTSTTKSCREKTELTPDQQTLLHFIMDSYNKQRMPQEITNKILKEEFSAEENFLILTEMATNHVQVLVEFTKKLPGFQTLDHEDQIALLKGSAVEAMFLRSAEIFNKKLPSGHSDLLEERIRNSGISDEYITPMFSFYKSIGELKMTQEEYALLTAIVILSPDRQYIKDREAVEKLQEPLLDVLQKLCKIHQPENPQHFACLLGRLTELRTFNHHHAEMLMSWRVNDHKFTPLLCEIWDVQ
# Procedure, shortened: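 Read-out: beta-lactamase FRET fluorescence (LiveBLAzer B/G substrate, 2 h, room temperature) in GeneBLAzer FXR-UAS-bla HEK 293T cells. Compounds were co-dosed with 50 uM chenodeoxycholic acid (final) and incubated 16 h at 37 °C.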
# [6] = qHTS assay to identify small molecule agonists of the farnesoid-X-receptor (FXR) signaling pathway - cell viability counter screen (AID 743218); also: nearly all actives have a fitted effect of over 45% in size
# Procedure, shortened: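 Luminescence from CellTiter-Glo, read after 30 min at RT, reports viability of GeneBLAzer FXR-UAS-bla HEK 293T cells treated 16 h with compounds in the wells used for the beta-lactamase reporter.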
# [7] = target: Bile acid receptor (Homo sapiens) (UniProt Q96RI1); experiment: qHTS assay to identify small molecule agonists of the farnesoid-X-receptor (FXR) signaling pathway (AID 743220; active = well fitted activation curve with a large enough effect in the signal ratio in the repeat runs, not every such curve was filed as active; the % refers to the signal ratio)
# Procedure, shortened: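 FXR-UAS-bla HEK 293T cells carrying a UAS-driven beta-lactamase reporter were plated for 5 h at 37C/5% CO2, then exposed to DMSO-dissolved Tox21 10K compounds for 16 h at 37C. A LiveBLAzer B/G FRET substrate was loaded for 2 h at room temperature before fluorescence reading.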
# [8] = qHTS assay to identify small molecule antagonists of the farnesoid-X-receptor (FXR) signaling pathway - cell viability counter screen (AID 743221; active = well fitted cell-killing curve with a large enough effect in the repeat runs, not every such curve was filed as active; also: nearly all actives have a fitted effect of over 50% in size)
# Procedure, shortened: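 Cytotoxicity is taken from ATP luminescence (CellTiter-Glo, 30 min, room temperature) in FXR-bla HEK 293T cells previously incubated 16 h at 37 C with compound and chenodeoxycholic acid at 50 uM final.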
# [9] = qHTS assay to identify small molecule agonists of the vitamin D receptor (VDR) signaling pathway - cell viability counter screen (AID 743224); also: series mostly up to about 63 µM; nearly all actives have a fitted effect of over 50% in size
# Procedure, shortened: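 Cytotoxicity counter screen: VDR-bla cells, 16 h compound exposure at 37C, 5% CO2; CellTiter-Glo luminescence, 30 min RT, same wells as bla read.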
# [10] = qHTS assay to identify small molecule antagonists of the vitamin D receptor (VDR) signaling pathway - cell viability counter screen (AID 743225); also: nearly all actives have a fitted effect of over 50% in size
# Procedure, shortened: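 Same-well multiplex: following 16 h treatment of HEK 293T cells carrying a UAS-driven beta-lactamase reporter with compound and agonist (3 nM final), and a 2 h FRET substrate step, CellTiter-Glo was added and luminescence read after 30 min.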
# [11] = qHTS assay to identify small molecule agonists of the NFkB signaling pathway (AID 1159509; active = well fitted curve in the direction sought with a large enough effect in the signal ratio in the repeat runs, not every such curve was filed as active; the % refers to the signal ratio; also: series mostly up to about 61 µM)
# Procedure, shortened: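 Readout: FRET fluorescence, 405 nm excitation, 460/530 nm emission; beta-lactamase expression disrupts FRET. Cells: ME-180 stably carrying NF-kB-driven bla reporter. Compound exposure 5 hr, 37 C, 5% CO2.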
# [12] = qHTS assay to identify small molecule agonists of the NFkB signaling pathway - cell viability counter screen (AID 1159515; calls by dose curve; also: series mostly up to about 61 µM; nearly all actives have a fitted effect of over 55% in size)
# Procedure, shortened: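 ME-180 NFkB-bla cells, 2,000/well; overnight attach; compound 5 hr, 37 C/5% CO2; LiveBLAzer substrate 1.5 hr RT; then CellTiter-Glo in same wells, 30 min RT, luminescence read.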
# [13] = qHTS assay to identify small molecule agonists of the endoplasmic reticulum stress response signaling pathway (AID 1159516; active = well fitted activation curve with a large enough effect in the signal ratio in the repeat runs, not every such curve was filed as active; the % refers to the signal ratio)
# Procedure, shortened: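 HeLa ESRE-bla reporter line; cpd 5 h, 37 C/5% CO2; LiveBLAzer B/G FRET substrate 2 h RT; ex 405, em 460/530 nm.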
# [14] = qHTS assay to identify small molecule agonists of the endoplasmic reticulum stress response signaling pathway - cell viability counter screen (AID 1159517; calls by dose curve)
# Procedure, shortened: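 Steps: seed 1,500 ESRE-bla HeLa cells per well; incubate overnight at 37 C, 5% CO2; add compounds in DMSO for 5 hr; run FRET substrate 2 hr RT; add CellTiter-Glo, wait 30 min, read luminescence.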
# [15] = qHTS assay to identify small molecule antagonists of the retinoid-related orphan receptor gamma (ROR-gamma) signaling pathway - cell viability counter screen (AID 1159520); also: nearly all actives have a fitted effect of over 50% in size
# Procedure, shortened: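 Tet-on ROR gamma CHO cells were given compounds for 2 hr, then doxycycline hyclate at 1 uM final, and incubated 16 hr at 37 C. Viability was measured as ATP content by CellTiter-Glo luminescence.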
# [16] = target: Nuclear receptor ROR-gamma (Homo sapiens) (UniProt P51449); experiment: qHTS assay to identify small molecule antagonists of the retinoid-related orphan receptor gamma (ROR-gamma) signaling pathway (AID 1159521; also: nearly all actives have a fitted effect of over 50% in size; also: potency is read from the fitted curve at half-maximal effect)
# Procedure, shortened: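 Inducible-expression reporter assay: doxycycline (1 uM final) switched on RORγ in CHO cells bearing a ROR response element-luciferase construct, with test compounds present from 2 h beforehand. Decreased luminescence after 16 h defined antagonist activity.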
# [17] = qHTS assay to identify small molecule agonists of the AP-1 signaling pathway - cell viability counter screen (AID 1159525; calls by dose curve; also: nearly all actives have a fitted effect of over 55% in size)
# Procedure, shortened: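 Same-well cytotoxicity counter screen of the Tox21 10K library in ME-180 cells. The readout is ATP-dependent luminescence after 5 h compound treatment. Data are normalised to DMSO and tetra n-octyl ammonium bromide controls.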
# [18] = qHTS assay to identify small molecule agonists of the AP-1 signaling pathway (AID 1159526; calls by dose curve)
# [19] = target: Vitamin D3 receptor (Homo sapiens) (UniProt P11473); experiment: qHTS assay to identify small molecule agonists of the vitamin D receptor (VDR) signaling pathway (AID 743222; calls by dose curve)
# Chain of Vitamin D3 receptor (Homo sapiens) (P11473 whole entry, looked up): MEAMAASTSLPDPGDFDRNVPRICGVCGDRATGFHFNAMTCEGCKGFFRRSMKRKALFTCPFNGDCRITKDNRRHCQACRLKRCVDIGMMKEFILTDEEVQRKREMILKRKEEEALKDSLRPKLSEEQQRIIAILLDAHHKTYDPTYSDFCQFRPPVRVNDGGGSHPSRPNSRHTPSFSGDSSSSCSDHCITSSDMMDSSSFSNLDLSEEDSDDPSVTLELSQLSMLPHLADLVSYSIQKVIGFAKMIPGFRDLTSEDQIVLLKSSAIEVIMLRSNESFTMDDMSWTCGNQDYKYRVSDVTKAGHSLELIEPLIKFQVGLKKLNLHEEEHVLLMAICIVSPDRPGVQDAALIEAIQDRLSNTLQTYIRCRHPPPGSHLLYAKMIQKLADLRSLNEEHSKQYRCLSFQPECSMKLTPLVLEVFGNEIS
# Procedure, shortened: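 Beta-lactamase reporter readout (LiveBLAzer B/G FRET, 2 h RT) in VDR-bla cells after 16 h compound treatment at 37C, 5% CO2; cells pre-incubated 4 h before pin transfer of DMSO solutions.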
# [20] = target: Vitamin D3 receptor (Homo sapiens) (UniProt P11473); experiment: qHTS assay to identify small molecule antagonists of the vitamin D receptor (VDR) signaling pathway (AID 743223; active = well fitted inhibition curve with a large enough effect in the signal ratio in the repeat runs, not every such curve was filed as active; the % refers to the signal ratio)
# Procedure, shortened: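 Quantitative HTS in VDR-bla reporter cells stimulated with 1alpha,25-dihydroxyvitamin D3, 3 nM final. Compound exposure 16 h, 37C, 5% CO2. Read-out: beta-lactamase FRET substrate fluorescence, 2 h RT.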
SMILES,outcome [1],outcome [2],outcome [3],Potency [4],outcome [5],outcome [6],outcome [7],outcome [8],outcome [9],outcome [10],outcome [11],outcome [12],outcome [13],outcome [14],Potency [15],Potency [16],Potency [17],Potency [18],outcome [19],outcome [20]
CC1OC(C)OC(C)O1 (stereo not given),inactive,inactive,inactive,inactive,inactive,inactive,inactive,inactive,inactive,inactive,inactive,inactive,inactive,inactive,inactive,inactive,inactive,inactive,–,–
Nc1ccc(Cc2ccc(N)cc2)cc1,inactive,inactive,inactive,inactive,inactive,inactive,inactive,inactive,inactive,inactive,inactive,inactive,inactive,inactive,inactive,inactive,inactive,inactive,inactive,inactive
O=C(O)c1ccccn1,inactive,–,inactive,–,–,–,–,inactive,–,inactive,inactive,inactive,inactive,inactive,inactive,inactive,inactive,inactive,–,–
CON(C)C(=O)Nc1ccc(Cl)c(Cl)c1,inactive,inactive,–,inactive,–,inactive,–,inactive,inactive,inactive,inactive,inactive,inactive,inactive,inactive,inactive,inactive,inactive,inactive,inactive
Cc1ccc(N)cc1N,inactive,inactive,inactive,inactive,inactive,–,inactive,inactive,inactive,inactive,inactive,inactive,inactive,inactive,inactive,inactive,inactive,inactive,–,inactive
CC(C)(C)OOC(C)(C)C,inactive,inactive,inactive,inactive,inactive,inactive,inactive,inactive,inactive,inactive,inactive,inactive,inactive,inactive,inactive,inactive,inactive,inactive,–,–
ClCc1cccnc1,inactive,inactive,inactive,inactive,inactive,inactive,inactive,inactive,–,inactive,inactive,inactive,inactive,inactive,inactive,inactive,inactive,inactive,–,inactive
CC(C#N)CCC#N (stereo not given),inactive,inactive,inactive,inactive,–,–,–,inactive,inactive,inactive,inactive,inactive,inactive,inactive,inactive,inactive,inactive,inactive,–,inactive
[N-]=[N+]=[N-],inactive,inactive,inactive,inactive,–,–,–,inactive,inactive,inactive,inactive,inactive,inactive,inactive,inactive,inactive,inactive,inactive,inactive,inactive
OC(O)C(Cl)(Cl)Cl,inactive,inactive,inactive,inactive,inactive,inactive,inactive,inactive,inactive,inactive,inactive,inactive,inactive,inactive,inactive,inactive,inactive,inactive,–,–
COC(=O)c1ccccc1N,inactive,inactive,inactive,inactive,–,inactive,–,inactive,inactive,inactive,inactive,inactive,inactive,inactive,inactive,inactive,inactive,inactive,inactive,inactive
CC(C)N1C(=O)c2ccccc2NS1(=O)=O,inactive,inactive,inactive,inactive,–,–,–,inactive,–,inactive,inactive,inactive,inactive,inactive,inactive,inactive,inactive,inactive,inactive,–
CC(C)C#N,inactive,inactive,inactive,inactive,–,–,–,inactive,inactive,inactive,inactive,inactive,inactive,inactive,inactive,inactive,inactive,inactive,–,–
CN(C)CCO,inactive,inactive,inactive,inactive,–,inactive,–,inactive,–,inactive,inactive,inactive,inactive,inactive,inactive,inactive,inactive,inactive,inactive,inactive
c1ccc(-c2ccccc2)cc1,inactive,inactive,inactive,inactive,inactive,inactive,inactive,inactive,inactive,inactive,inactive,inactive,inactive,inactive,inactive,inactive,inactive,inactive,–,–
O=Cc1cccc(Oc2ccccc2)c1,inactive,inactive,inactive,inactive,–,inactive,–,inactive,–,inactive,inactive,inactive,inactive,inactive,inactive,inactive,inactive,inactive,inactive,inactive
O=NN1CCCC1,inactive,inactive,inactive,inactive,inactive,–,inactive,inactive,inactive,inactive,inactive,inactive,inactive,inactive,inactive,10.1 µM (active) and inactive,inactive,inactive,–,inactive
